# HP1b binding inh – HTS for Inhibitors of HP1-beta Chromodomain Interactions with Methylated Histone Tails. Chromobox protein homolog 1 (Homo sapiens), P83916. 390,000 tested, 0.56% active. AlphaScreen HP1-beta / biotin-H3K9me3 peptide binding. Potency, µM (top dose mostly 114 µM), for inactives: at the top dose activity change, negative = inhibition, actives largely listed as inhibitors; further: nearly all actives have a fitted effect of over 70% in size
#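 AlphaScreen: HP1-beta (50 nM) preformed 30 min with biotin-H3(1-18)K9me3 peptide (50 nM) in PBS pH 7.4, 0.01% Tween-20. Compound added for 30 min at RT, then streptavidin donor/nickel chelate acceptor beads (10 ug/mL) for 30 min.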
# 12-LOX inh – Primary qHTS assay for inhibitors of human arachidonate 12S-lipoxygenase (ALOX12): Round 2 | 580,000 tested, 1.1% active | Potency, µM (top dose mostly 108 µM), for the others: at the highest dose activity change, negative = inhibition, usual class: inhibitors | purified 12hLO, xylenol orange hydroperoxide absorbance | Polyunsaturated fatty acid lipoxygenase ALOX12 (Homo sapiens), P18054; further: on the % scale 0 is the no-effect control and ±100 the full control effect
#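 Purified human 12hLO (150 nM final) in 25 mM Hepes, 0.01% Triton X-100, pH 7.0 was preincubated 15 min at room temperature with compound. Then 40 uM arachidonic acid was added, 30 min. Hydroperoxide was read by Fe-XO absorbance ratio 573/405 nm.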
# BAZ2B block – qHTS Assay for Inhibitors of BAZ2B; Bromodomain adjacent to zinc finger domain protein 2B (Homo sapiens), Q9UIF8; AlphaScreen BAZ2B-H3K14Ac peptide displacement; Potency, µM (highest dose often 114 µM), for the others: at the top dose activity change, negative = inhibition, actives largely listed as inhibitors; 360,000 tested, 4.4% active; further: on the % scale 0 is the no-effect control and ±100 the full control effect; nearly all actives have a fitted effect of over 60% in size
#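 AlphaScreen displacement of biotin-H3(5-23)K14Ac peptide (50 nM final) from BAZ2B (50 nM final) in PBS pH 7.4, 0.01% Tween-20; complex preformed 30 min RT, then compounds (top 110 uM) 30 min RT, beads 20 min dark.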
# JMJD2A Tudor – qHTS Assay for Inhibitors of JMJD2A-Tudor Domain; Potency, µM (top dose mostly 114 µM), for the others: at the top dose activity change, negative = inhibition, most hits filed as inhibitors; 390,000 tested, 4.4% active; AlphaScreen JMJD2A-Tudor / H3K4me3 peptide binding; further: on the % scale 0 is the no-effect control and ±100 the full control effect; nearly all actives have a fitted effect of over 50% in size
# Sfp inh – qHTS Assay for Inhibitors of Bacillus subtilis Sfp phosphopantetheinyl transferase (PPTase); 4'-phosphopantetheinyl transferase ffp (Bacillus subtilis), Q9F4F7; Biochemical Sfp PPTase activity, qHTS; Potency, µM, inactives show largest response in the series, negative = inhibition, usual class: inhibitors; 310,000 tested, 3.5% active;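 further: the enzyme is Sfp with the accession as filed and its product quenches rhodamine fluorescence; 0% = enzyme reaction without inhibitor and -100% = no enzyme wells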
#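 Fluorescence-quenching assay with 15 nM Sfp, 5 uM rhodamine-CoA and 12.5 uM BHQ-2-labelled ybbR peptide in pH 7.6 Hepes/MgCl2 buffer. Enzyme was pre-incubated with compound for 15 min at room temperature. Rate was taken from the 30-min fluorescence change (525/598 nm).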
# G9a block – qHTS Assay for Inhibitors of Histone Lysine Methyltransferase G9a. Histone-lysine N-methyltransferase EHMT2 (Homo sapiens), Q96KQ7. G9a H3K9 monomethylation, AlphaScreen, 2 h. Potency, µM (top dose mostly 102 µM), for inactives: top-dose activity, negative = inhibition, usual class: inhibitors. 350,000 tested, 8.8% active; further: on the % scale 0 is the no-effect control and ±100 the full control effect; nearly all actives have a fitted effect of over 75% in size
#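 AlphaScreen read-out: biotin-H3K9 peptide (500 nM) methylation by 20 nM enzyme with 20 uM SAM, 2 h at room temperature after 15 min compound preincubation; anti-monomethyl H3K9 antibody plus donor/acceptor beads, 10 min dark.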
# Numbers without * were called inactive; ? = inconclusive; nt = no result given; ! = not confirmed by another sample; [ ] = remark or other dose. Sampled rows, rich in hits. Any-hit rate of the full collection: about 8.7%. The call rests on the fitted dose curve; in most records, active means well fitted curve in the direction sought with a large enough effect; inconclusive means small, poorly fitted or top-dose-only effect, or another doubt; inactive means no such curve, though single readings can be large; an effect the other way counts as inactive or inconclusive. Potency means the concentration at half of the fitted maximal effect.
SMILES,HP1b binding inh,12-LOX inh,BAZ2B block,JMJD2A Tudor,Sfp inh,G9a block
O=C(COC(=O)c1ccc(NS(=O)(=O)c2cccs2)cc1)NCC1CCCO1 (stereo unspecified),32%,11%,1%,-10%,0%,2%
COc1ccc(CC(=O)Nc2nc(-c3ccc(OC)c(OC)c3)cs2)cc1OC,-20%,-2%,?,?,-12%,-17%
COc1ccc(N2CCN(S(=O)(=O)CCNC(=O)c3ccco3)CC2)cc1,12%,-6%,5%,-7%,nt,17%[2.33 µM]
COc1ccccc1C(=O)COC(=O)CNC(=O)c1ccc(Br)o1,50%,7%,1%,-14%,nt,50µM*
CCCn1nnnc1NCc1ccc(F)cc1,46%,-2%,-2%,-14%,-3%,nt
COC(=O)C(C)(N)Cc1ccc(O)cc1 (stereo unspecified),21%,-4%,10%,-19%,nt,25µM*!
CC(C)c1ccc(CN2CCc3ncc(C(=O)NCCN4CCNC4=O)n3CC2)cc1,nt,-16%[176 µM],nt,nt,nt,nt
COc1cc(C(=O)N2CCN(Cc3ccccc3C(F)(F)F)CC2)cc(OC)c1OC,?,?,32µM*,20µM*,?,?
O=C(Cc1cccc2ccccc12)Nc1nc(-c2cccc([N+](=O)[O-])c2)cs1,4%,13%,-10%,-8%,16%,8%[59 µM]
O=[N+]([O-])c1cccc(-c2n[nH]c(=S)n2Cc2ccccc2)c1,12%,?,-12%,79µM*,-5%,1.8µM*
CCOC(=O)Cc1nnc(NC(=O)C(CC)Sc2nc(C)cc(=O)[nH]2)s1 (stereo unspecified),-18%,-25%,3%,?,2%,71µM*
O=[N+]([O-])c1cc(/C=N/n2c(-c3ccncc3)n[nH]c2=S)ccc1Cl,6%,-28%,?,?,-21%,nt
CCOc1ccc(CCNC(=O)C2CC(C)=CCC2C(=O)O)cc1OCC (stereo unspecified),?,-4%,50µM*,25µM*,7%,22µM*
O=[N+]([O-])c1ccccc1S(=O)(=O)N1CCN(C2CCCC2)CC1,?,-14%,79µM*,1.8µM*,-26%,nt
CC1CCC(C(=O)NNC(=O)OC(C)(C)C)CC1 (stereo unspecified),nt,-2%,nt,nt,nt,nt
O=C(Nc1ccccc1F)c1ccccc1C(=O)Nc1ccccc1F,44%,40%,nt,6%,nt,nt
O=C(CC1C(=O)NCCN1Cc1ccccc1C(F)(F)F)NCCN1CCOCC1 (stereo unspecified),25%,7%,-36%,-10%,-3%,45µM*
Cc1ccc2c(=O)cc(C(=O)N(Cc3ccc(Cl)cc3)Cc3ccco3)oc2c1,nt,-9%,nt,nt,nt,nt
CCOc1cc(/C=C2/C(=N)N3C(=NC2=O)SN=C3S(=O)(=O)CC)ccc1OC(=O)c1ccco1,-14%[57 µM],?,-34%,?,11%,40µM*
O=C(C1CC1)N1CCC(c2nc(C3CCOCC3)no2)C1 (stereo unspecified),nt,10%,nt,nt,nt,nt
Cc1ccc(-n2cccc2CC(=O)NC(C)c2ccccn2)cc1 (stereo unspecified),nt,1%,nt,nt,nt,nt
Oc1c(Cl)cc(Cl)cc1/C=N/c1nc(-c2ccc(Cl)cc2)cs1,-6%,nt,-26%,?,23%,?
O=[N+]([O-])c1ccc(OCc2n[nH]c(=S)n2-c2ccccc2)cc1,5%,?,-25%,45µM*,-7%,3.5µM*
C=CCNC(=S)N/N=C(\C)c1cccnc1,37%,-5%,-38%,-11%,16µM*,-5%
CCn1cc(/C=C/C(=O)Nc2ccn(Cc3c(F)c(F)cc(F)c3F)n2)cn1,8%,-11%,-6%,-25%,28µM*,45µM*
SMILES,HP1b binding inh,12-LOX inh,BAZ2B block,JMJD2A Tudor,Sfp inh,G9a block
O=C(c1cc2nc(-c3ccco3)cc(C(F)(F)F)n2n1)N1CCN(c2ccccn2)CC1,31%,-1%,5%,-3%,-14%,?
Cc1ccc(-n2nc3ccc(NC(=O)/C=C/c4ccco4)cc3n2)cc1,-15%,?,?,?,?,?
Cc1cc(C)cc(C(=O)NN2CCN(C)CC2)c1,-5%,-8%,4%,22µM*,15%,3%[12.7 µM]
CCCCn1c(N)c(N(CCOC)C(=O)c2cc3c(s2)CCC3)c(=O)[nH]c1=O,9%,-26%,3%,-19%,nt,18µM*
Cc1ccc(-c2ccc3nnc(CNC(=O)C(C)c4ccccc4)n3n2)cc1 (stereo unspecified),nt,-16%,nt,nt,nt,nt
COc1ccc(CC(=O)N[C@@H]2c3ccccc3C3(CCNCC3)[C@H]2OC)cc1,nt,31%,nt,nt,nt,nt
N=C1/C(=C\c2ccc(OC(=O)c3ccco3)cc2)C(=O)N=C2SC=NN12,-11%,-11%,nt,?,-4%,-45%
O=C(C[n+]1ccccc1)N/N=C/c1ccccc1F,-13%,-15%,nt,?,10%,7%
O=[N+]([O-])c1ccc(S(=O)(=O)N2CCn3cccc3C2c2ccc(Br)cc2)cc1 (stereo unspecified),-18%,?,?,?,nt,7.9µM*
O=C(Nc1cccc(S(=O)(=O)N2CCOCC2)c1)c1c2c(nc3ccccc13)CCC2,-3%,-6%,?,-28%,-11%,22µM*
CCOC(=O)c1sc2nc(SCC(=O)NCc3ccco3)n(Cc3ccccc3)c(=O)c2c1C,21%,-6%,13%,-30%,-4%,-1%[59 µM]
COc1ccc(OCc2n(CC(=O)OC3CC(C)CCC3C(C)C)c3ccccc3[n+]2C)cc1 (stereo unspecified),42%,0%,-26%,?,35µM*,?
Cc1cc(N2CCN(C(=O)CCCS(N)(=O)=O)CC2)cc(C)n1,nt,34%,nt,nt,nt,nt
COc1cc(C(=O)NNC(=S)Nc2ccc(S(N)(=O)=O)cc2)cc(OC)c1OC,-10%,?,-23%,-5%[11.4 µM],13µM*,8.9µM*
CC(O)c1n(C)c(Cl)c[n+]1C (stereo unspecified),9%,?,1%,?,10%,11µM*
O=C(C[n+]1ccccc1)N/N=C/c1cc(Br)ccc1O,38%,-10%,10µM*,22µM*,17%,0%
CCC(C)NC(=O)C(C)NC(=O)NCCNC(=O)C1CC1 (stereo unspecified),nt,-8%,nt,nt,nt,nt
CC(=O)c1cccc(CN2CCCC(C(=O)Nc3ccc(-c4ccco4)cc3)C2)c1 (stereo unspecified),18µM*,?,40µM*,?,56µM*,10µM*
CCCC(c1nnnn1C(C)(C)C)N1CCN(c2ccccc2)CC1 (stereo unspecified),12%,-5%,-18%,-22%,7%,0%
COc1ccc(-c2[nH]ncc2N=Nc2ccccc2)cc1,?,-29%,35µM*,28µM*,?,50µM*
Cc1cc(=O)n2[nH]c(=O)c(N=Nc3ccccc3)c2[nH]1,9%,?,?,?,-2%,-13%[12.7 µM]
